# Cycloheximide cs: counter-screen hit for Shiga toxin inhibitors, cycloheximide; cell reporter, cycloheximide protein synthesis inhibition counterscreen; 300,000 compounds, 12% hits; max response, %; in the data active means max response mostly above about 13%, no sharp cut-off; inactive means mostly below about 14%; further: read at 38.3 µM for the half of the compounds with a filed dose; 0% is about no effect
# Tb PYK inh: blocks Trypanosoma brucei pyruvate kinase | TbPYK enzyme, Kinase-Glo Plus ATP luminescence, 45 min | Potency, µM (titrated, usually from 76.8 µM), for inactives: at the top dose activity, negative = inhibition, actives largely listed as inhibitors | Q57TT1 | 410,000 compounds, 0.12% hits; further: potency means the concentration at half of the fitted maximal effect; on the % scale 0 is the no-effect control and ±100 the full control effect; nearly all actives have a fitted effect of over 50% in size
#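 ADP (130 uM final) triggers the TbPYK reaction after compound addition; incubation is 45 min at room temperature. Kinase-Glo Plus is then added and luminescence imaged. Normalized data are fitted to concentration-effect curves.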
# RE007 growth inh: less growth of the S. pombe RE007 Vpr strain; S. pombe RE007 Vpr strain, BacTiter-Glo ATP luminescence, 24 h; Potency, µM (top dose mostly 92.2 µM), for inactives: at the highest dose activity change, negative = less growth, hits mostly inhibitors; 360,000 compounds, 0.21% hits; active means well fitted falling curve with a large enough effect; inconclusive means small, poorly fitted or top-dose-only effect; inactive means no such curve, though single readings can be large or run the other way; further: potency means the concentration at half of the fitted maximal effect; on the % scale 0 is the no-effect control and ±100 the full control effect; nearly all actives have a fitted effect of over 50% in size
#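 Fission yeast RE007 carrying one integrated HIV-1 vpr copy, seeded at OD 0.01 in PMG+AL medium with 23 nL pinned compound. Grown 24 h at 30 degrees; viability read by BacTiter-Glo luminescence after 5 min.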
# Giardia FBPA inh: blocks Giardia fructose-bisphosphate aldolase activity. A8B2U2. purified Giardia FBPA. Potency, µM (top dose mostly 59.6 µM), inactives show at the top dose activity, negative = inhibition, actives largely listed as inhibitors. 290,000 compounds, 0.71% hits; further: potency means the concentration at half of the fitted maximal effect; on the % scale 0 is the no-effect control and ±100 the full control effect; nearly all actives have a fitted effect of over 55% in size
#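 40 nM FBPA preincubated 10 min at RT with compound (up to 57.5 uM final), then substrate plus GAPDH/TPI/NAD/arsenate coupling and diaphorase/resazurin added. Fluorescence read after 20 min at RT, 525/598 nm.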
# Shiga inhibitor: inhibitors of Shiga toxin in Vero cells. 290,000 compounds, 9.2% hits. inhibition, % at 38.7 µM. Vero cells, Shiga toxin protein synthesis inhibition reporter. AID 2315; in the data active means inhibition mostly above about 28%, no sharp cut-off; inactive means mostly below about 43%; further: 0% is about no effect
# LmPK inh: LmPK (Leishmania mexicana) enzyme inhibition; AID 1721; Q27686; Potency, µM (series often up to 57.5 µM), without a hit: at the highest dose activity change, negative = inhibition, most hits filed as inhibitors; 290,000 compounds, 0.37% hits; purified LmPK, Kinase-Glo ATP luminescence, 1 h; further: potency means the concentration at half of the fitted maximal effect; on the % scale 0 is the no-effect control and ±100 the full control effect
# Target sequence (Q27686 whole entry, looked up): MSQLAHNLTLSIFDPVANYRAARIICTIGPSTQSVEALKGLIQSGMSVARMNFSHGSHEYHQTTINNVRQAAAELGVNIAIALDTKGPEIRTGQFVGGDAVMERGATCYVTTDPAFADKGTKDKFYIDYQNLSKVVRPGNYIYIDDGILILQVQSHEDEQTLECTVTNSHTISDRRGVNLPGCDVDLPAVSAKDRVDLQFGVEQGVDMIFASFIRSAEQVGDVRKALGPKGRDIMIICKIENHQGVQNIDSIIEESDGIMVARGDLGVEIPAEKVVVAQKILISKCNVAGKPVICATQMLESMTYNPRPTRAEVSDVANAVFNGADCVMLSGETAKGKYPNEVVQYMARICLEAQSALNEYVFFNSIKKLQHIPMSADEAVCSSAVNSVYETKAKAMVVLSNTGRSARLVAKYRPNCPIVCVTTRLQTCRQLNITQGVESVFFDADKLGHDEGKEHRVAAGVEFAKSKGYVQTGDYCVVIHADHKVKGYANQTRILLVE
#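 ATP generated from ADP (0.1 mM) and PEP (0.5 mM) by 0.1 nM LmPK over 1 h at room temperature (pH 7.2 imidazole buffer) was detected by coupled luciferase luminescence. Values were normalized to uninhibited and no-enzyme wells.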
# Active calls of the source: *; ? = inconclusive; · = no result shown; [ ] = another dose, or the depositor's remark. Only a selection was taken, and hits are over-represented in it overall. Unless noted, the call rests on the fitted dose curve; in most records, active means well fitted curve in the direction sought with a large enough effect; inconclusive means small, poorly fitted or top-dose-only effect, or another doubt; inactive means no such curve, though single readings can be large; an effect the other way counts as inactive or inconclusive.
SMILES,Cycloheximide cs,Tb PYK inh,RE007 growth inh,Giardia FBPA inh,Shiga inhibitor,LmPK inh
O=C(NN=C1C2CC3CC1CC(Cl)(C3)C2)c1cccs1,44.7*,3.8%,1.1%,10.6%,35.1,-5.0%
COCCN(CCOC)C(=O)c1cc2sc3ccccc3c2s1,12.2,-7.9%,4.8%,6.2%,67.6,5.7%
COc1cc2ccccc2cc1C(=O)Nc1ccc2oc(-c3cccc(Cl)c3Cl)nc2c1,·,0.8%,·,·,·,·
CC(=O)Nc1ccc(C(=O)OCC(=O)c2ccc(F)cc2)cc1,25.1*,4.2%,8.2%,1.8%,33.6*,-5.0%
O=C(Nc1cccc(-c2nc3ncccc3o2)c1)c1sc2ccccc2c1Cl,-2.3,-4.2%,-17.4%,1.4%,-8.6,-1.0%
CCOc1ccc2nc(N3CCCC(C(=O)N4CCN(CC)CC4)C3)sc2c1 (stereo not given),25.5*,22.2%,-5.0%,?,38.4,0.5%
Cc1nnc(N/N=C\c2ccc(-c3ccccc3[N+](=O)[O-])o2)n1N,9.1,-2.1%,-22.7%,1.77µM*,15.0,-1.1%
Cc1ccc(C(=O)NCc2ccccn2)cc1Cl,25.2*,4.3%,-14.6%,6.0%,36.0*,-3.3%
C=CCn1c(C)cc(C(=O)CSc2nc3ccccc3[nH]2)c1C,34.5*,-10.0%,1.5%,-3.6%,69.0*,-10.9%
CN(C)c1ccc(/C=N/N=C/c2ccccc2O)cc1,76.4*,-15.0%,2.0%,-8.5%,170.8*,-7.8%
CCCS(=O)(=O)N1CCC(N2CCN(Cc3ccc(F)cc3)C(=O)C2=O)CC1,·,-9.6%,·,·,·,·
COc1ccccc1C1CC(c2cccs2)=Nc2ccccc2S1 (stereo not given),69.7*,-5.5%,-16.2%,-3.9%,96.6*,-4.5%
O=C(Nc1cc(C(F)(F)F)ccc1Cl)C(Sc1n[nH]c(=O)[nH]c1=O)c1ccccc1 (stereo not given),-1.1,-4.6%,0.0%,0.3%,-9.0,1.5%
Brc1ccc(-c2csc(N3CCCCCC3)n2)cc1,8.6*,-8.8%,0.3%,-14.0%,4.4,-7.6%
COc1cccc(Cn2c(=O)cnc3cnc(N(C)C)nc32)c1,·,·,·,3.9%,·,·
COc1cc2[nH]c(C(=O)N3CCc4ccccc43)cc2c(OC)c1OC,29.9*,2.9%,8.3%,0.3%,46.8*,1.9%
COc1ccccc1-c1cnn2c(NCCc3ccccc3)cc(C)nc12,33.8*,0.6%,?,-5.5%,75.0*,0.2%
Nc1c(-c2ccc(Cl)cc2)cnc2ncnn12,-2.3,5.6%,2.2%,6.1%,23.0,-0.8%
Cc1cc(C)c2c(=O)n(CC(=O)NCCCN3CCOCC3)sc2n1,5.2,6.31µM*,?,-19.0%,-4.6,-16.4%
O=C(Cc1ccc(Cl)c(Cl)c1)NNC(=S)NCC1CCCO1 (stereo not given),-1.7,-21.6%,11.6%,·,-3.3,-3.2%
O=C(COc1ccccc1[N+](=O)[O-])N(Cc1ccco1)c1ccccn1,·,-6.3%,·,·,·,·
COc1ccc(OC)c(CNC(=O)NCc2noc3ccc(C)cc23)c1,·,12.7%,·,·,·,·
Nc1nc(N)nc(-c2ccc(Oc3ccccc3)cc2)n1,27.5,-3.0%,3.4%,0.6%,25.6,-1.6%
CCOc1ccc(NC(=O)Nc2ccc(Br)cn2)cc1,13.3,6.4%,1.7%,-0.6%,19.9,12.7%
CC1=C(C)/C(=N/OC(=O)c2cccc([N+](=O)[O-])c2)C=CC1=O,56.0*,-8.2%,-19.9%,?,90.1*,3.4%
CCN(CC)CCOc1ccc(Nc2ncc3cc(-c4c(Cl)cccc4Cl)c(=O)n(C)c3n2)cc1,·,4.1%,·,·,·,·
C=CCNCCOCCOc1ccc(C)cc1Br,28.5*,39.3%,5.1%,-16.7%,47.0,-1.2%
Cc1nc(-c2ccc(NC(=O)c3ccccc3)cc2)cs1,-3.6,?,44.7µM*,-2.1%,-9.4,6.4%
COc1cc(C(C)=O)ccc1OCc1nnc(-c2ccccc2Br)o1,16.5*,-0.1%,7.6%,7.8%,60.4*,2.9%
COc1cccc(NC(=O)/C(C#N)=C/c2c(C)n(Cc3ccccc3)c3ccccc23)c1,·,-1.7%,·,·,·,·
